PubChem BioAssay
For some of these results: Potency and affinity values are given separately. Active and inactive are the calls of the source. Unless noted, how the calls were made is not given here.

Tests used:
[1] = antimalarial activity against Dd2 strain (AID 2302;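 active means growth inhibition above 50% at the single 2 µM test dose, taken to imply half-maximal potency below 2 µM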;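 further: 0% = DMSO untreated growth and 100% = chloroquine plus artemisinin killed control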); settings: P. falciparum Dd2 in RBCs, LDH growth readout, 72 h; at 2 µM; stronger effect = higher value
[2] = HepG2 cytotoxicity, primary screen, cytotoxicity control for P. falciparum antimalarial project, cell-based, ATP luminescence (AID 2303;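 active means inhibition above 50%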;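 further: 0% = DMSO wells and 100% = digitonin-killed cells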); settings: HepG2 viability, 24-48 h, at 10 µM, stronger effect = higher value
[3] = target: L-lactate dehydrogenase (Plasmodium falciparum (isolate CDC / Honduras)) (UniProt Q27743); assay: PfLDH activity inhibition – cell lysate, 3D7 strain, counter-screen for P. falciparum growth inhibition project (AID 2304);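 further: 0% = vehicle and 100% = reference inhibitor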; settings: P. falciparum 3D7 crude extract, LDH APAD/NBT absorbance; at 2 µM; stronger effect = higher value
Chain of L-lactate dehydrogenase (Plasmodium falciparum (isolate CDC / Honduras)) (Q27743 whole entry, looked up): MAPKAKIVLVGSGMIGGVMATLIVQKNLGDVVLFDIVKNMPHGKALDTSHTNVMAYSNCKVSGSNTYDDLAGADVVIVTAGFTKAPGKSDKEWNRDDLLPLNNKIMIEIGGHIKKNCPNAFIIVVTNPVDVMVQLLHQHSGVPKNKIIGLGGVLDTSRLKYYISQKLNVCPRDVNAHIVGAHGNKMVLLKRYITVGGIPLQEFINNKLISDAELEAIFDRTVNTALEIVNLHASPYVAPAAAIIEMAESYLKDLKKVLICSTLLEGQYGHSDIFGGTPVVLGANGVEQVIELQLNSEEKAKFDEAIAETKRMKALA

[4] = inhibition of 3D7 malaria parasite growth – strain 3D7 (AID 2306);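 further: 0% = DMSO wells and 100% = chloroquine plus artemisinin control wells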; settings: P. falciparum 3D7 erythrocytic growth, LDH absorbance, 72 h; at 2 µM; stronger effect = higher value
[5] = target: Calcium-dependent protein kinase 1 (Plasmodium falciparum (isolate 3D7)) (UniProt P62344); assay: PfCDPK1 kinase inhibitors, biochemical, TCAMS library (AID 1159585; cut-off not given, nearly all actives have IC50 up to about 0.98 µM;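 further: inhibitors leave more ATP so luminescence rises with inhibition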); settings: recombinant PfCDPK1, Kinase-Glo ATP depletion luminescence
Chain of Calcium-dependent protein kinase 1 (Plasmodium falciparum (isolate 3D7)) (P62344 whole entry, looked up): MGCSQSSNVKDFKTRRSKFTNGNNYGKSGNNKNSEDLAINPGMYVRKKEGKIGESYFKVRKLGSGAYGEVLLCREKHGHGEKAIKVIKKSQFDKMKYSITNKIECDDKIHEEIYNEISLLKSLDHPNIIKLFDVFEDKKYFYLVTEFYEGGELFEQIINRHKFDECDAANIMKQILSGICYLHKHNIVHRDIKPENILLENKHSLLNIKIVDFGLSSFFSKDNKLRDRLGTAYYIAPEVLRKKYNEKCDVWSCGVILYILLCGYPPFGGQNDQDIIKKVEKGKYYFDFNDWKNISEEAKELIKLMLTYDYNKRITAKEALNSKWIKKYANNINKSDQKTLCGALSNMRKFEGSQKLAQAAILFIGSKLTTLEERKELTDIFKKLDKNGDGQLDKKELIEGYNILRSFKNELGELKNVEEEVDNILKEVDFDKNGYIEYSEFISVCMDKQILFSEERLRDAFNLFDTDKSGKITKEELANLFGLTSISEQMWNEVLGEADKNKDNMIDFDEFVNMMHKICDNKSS

[6] = target: Plasmodium falciparum protein kinase 6 (PK6, PF3D7_1337100) (UniProt Q8IDW1); assay: PfPK6 kinase inhibitors, biochemical, TCAMS library (AID 1159586); settings: recombinant PfPK6, Kinase-Glo ATP depletion luminescence
Chain of Plasmodium falciparum protein kinase 6 (PK6, PF3D7_1337100) (Q8IDW1 1-305): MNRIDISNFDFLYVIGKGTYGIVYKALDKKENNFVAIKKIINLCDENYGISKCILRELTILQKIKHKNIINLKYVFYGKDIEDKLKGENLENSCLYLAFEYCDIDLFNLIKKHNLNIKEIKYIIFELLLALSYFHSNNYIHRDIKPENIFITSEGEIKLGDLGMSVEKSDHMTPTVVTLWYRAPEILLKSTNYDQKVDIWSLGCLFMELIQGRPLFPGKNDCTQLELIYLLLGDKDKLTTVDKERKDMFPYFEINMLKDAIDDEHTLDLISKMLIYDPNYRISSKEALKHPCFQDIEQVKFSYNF

[7] = target: Protein kinase 7 (PK7), Plasmodium falciparum 3D7 (PF3D7_0213400) (UniProt Q7YTF7); assay: inhibition of Plasmodium PK7 catalytic activity – biochemical, TCAMS antimalarial set, Kinase-Glo luminescence (AID 1159587); settings: recombinant PfPK7, Kinase-Glo ATP depletion luminescence
Chain of Protein kinase 7 (PK7), Plasmodium falciparum 3D7 (PF3D7_0213400) (Q7YTF7 1-343): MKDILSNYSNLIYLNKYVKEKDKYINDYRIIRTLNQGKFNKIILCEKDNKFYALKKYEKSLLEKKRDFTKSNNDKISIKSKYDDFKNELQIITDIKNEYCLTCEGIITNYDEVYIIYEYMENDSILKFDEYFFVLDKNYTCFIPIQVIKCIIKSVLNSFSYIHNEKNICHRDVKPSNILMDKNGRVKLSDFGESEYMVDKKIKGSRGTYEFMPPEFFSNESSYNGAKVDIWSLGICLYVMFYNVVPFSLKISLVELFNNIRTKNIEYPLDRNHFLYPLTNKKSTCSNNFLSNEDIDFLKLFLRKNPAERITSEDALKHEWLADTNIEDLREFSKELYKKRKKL

[8] = target: Calcium-dependent protein kinase 4 (Plasmodium falciparum (isolate 3D7)) (UniProt Q8IBS5); assay: PfCDPK4 kinase inhibitors, biochemical, TCAMS library (AID 1159588; cut-off not given, nearly all actives have IC50 up to about 0.91 µM); settings: recombinant PfCDPK4, Kinase-Glo ATP depletion luminescence
Chain of Calcium-dependent protein kinase 4 (Plasmodium falciparum (isolate 3D7)) (Q8IBS5 whole entry, looked up): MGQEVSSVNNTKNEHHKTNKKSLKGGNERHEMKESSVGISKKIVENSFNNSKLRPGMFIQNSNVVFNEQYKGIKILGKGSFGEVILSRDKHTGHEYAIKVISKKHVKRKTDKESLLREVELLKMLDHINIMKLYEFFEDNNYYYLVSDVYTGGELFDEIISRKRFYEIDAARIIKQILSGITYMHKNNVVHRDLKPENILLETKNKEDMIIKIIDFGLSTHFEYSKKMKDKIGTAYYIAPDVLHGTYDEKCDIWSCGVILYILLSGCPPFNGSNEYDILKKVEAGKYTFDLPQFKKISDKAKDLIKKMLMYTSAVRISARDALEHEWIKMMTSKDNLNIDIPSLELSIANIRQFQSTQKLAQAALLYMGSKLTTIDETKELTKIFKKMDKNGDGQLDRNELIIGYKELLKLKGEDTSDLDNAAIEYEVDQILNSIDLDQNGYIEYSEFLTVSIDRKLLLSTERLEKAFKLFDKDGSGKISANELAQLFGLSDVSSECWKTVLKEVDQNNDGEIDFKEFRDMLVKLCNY

N#Cc1ccccc1C1CCN(C2CCC(Nc3cc(-c4cccnc4)ccn3)CC2)CC1 (stereo not drawn)
inactive: inhibition [2] 38% | inhibition [3] 5% | outcome [5] | outcome [6] | outcome [7] | outcome [8]
active: growth inhibition [1] 78% | growth inhibition [4] 100%

O=C(Nc1cc(Cl)ccc1O)c1cnn2c(C(F)(F)F)cc(-c3cccs3)nc12
inactive: inhibition [2] 8% | inhibition [3] 1% | outcome [5] | outcome [6] | outcome [7] | outcome [8]
active: growth inhibition [1] 74% | growth inhibition [4] 100%

CS(=O)(=O)CCNCc1nc(-c2ccc3c(Nc4ccc(Cl)cc4F)ccnc3c2)cs1
active: growth inhibition [4] 88%
inactive: growth inhibition [1] 28% | inhibition [2] 19% | inhibition [3] 1% | outcome [5] | outcome [6] | outcome [7] | outcome [8]

NCC1CCCN1Cc1cccc(-c2ccc(-c3nc4ccc(C(F)(F)F)cc4[nH]3)cc2)c1 (stereo not drawn)
inactive: inhibition [2] 20% | inhibition [3] 0% | outcome [5] | outcome [6] | outcome [7] | outcome [8]
active: growth inhibition [1] 95% | growth inhibition [4] 100%

COc1ccc2nc(C)cc(Nc3ccc(Oc4ccc(Cl)cc4)c(Cl)c3)c2c1
active: growth inhibition [1] 100% | growth inhibition [4] 101%
inactive: inhibition [2] 48% | inhibition [3] -2% | outcome [5] | outcome [6] | outcome [7] | outcome [8]

COc1ccc(CCNc2nc(NCc3ccccc3)c3cc(OC)c(OC)cc3n2)cc1OC
active: growth inhibition [1] 91% | growth inhibition [4] 100%
inactive: inhibition [2] 46% | inhibition [3] 0% | outcome [5] | outcome [6] | outcome [7] | outcome [8]

O=C(N[C@@H](CC1CCCCC1)C(=O)NCCN1CCCCC1)c1ccc(O)c(-c2cccc(C(F)(F)F)c2)c1
inactive: inhibition [2] -5% | inhibition [3] 6% | outcome [5] | outcome [6] | outcome [7] | outcome [8]
active: growth inhibition [1] 97% | growth inhibition [4] 99%

Cc1[nH]c2ccc(-c3ccc(OC(F)(F)F)cc3)cc2c(=O)c1C#N
active: growth inhibition [1] 97% | growth inhibition [4] 98%
inactive: inhibition [2] -5% | inhibition [3] -9% | outcome [5] | outcome [6] | outcome [7] | outcome [8]

CN(C)c1cc(NC(=O)Nc2ccc(SC(F)(F)F)cc2)c2ccccc2n1
active: growth inhibition [1] 100% | growth inhibition [4] 100%
inactive: inhibition [2] 22% | inhibition [3] -4% | outcome [5] | outcome [6] | outcome [7] | outcome [8]

Cc1cc(NC(=O)c2sc3ccccc3c2O)no1
inactive: growth inhibition [1] 25% | inhibition [2] 6% | inhibition [3] 1% | outcome [5] | outcome [6] | outcome [7] | outcome [8]
active: growth inhibition [4] 96%

O=C(Cc1ccc(Cl)cc1)Nc1cc(Cl)ccc1Cn1cnc(N2CCNCC2)cc1=O
inactive: growth inhibition [1] 2% | inhibition [2] 9% | inhibition [3] -4% | outcome [5] | outcome [6] | outcome [7] | outcome [8]
active: growth inhibition [4] 97%

CC(C)(C)C(=O)N1CCN(c2ccc([N+](=O)[O-])c(NC3CC3)c2)CC1
inactive: inhibition [2] 8% | inhibition [3] 3% | outcome [5] | outcome [6] | outcome [7] | outcome [8]
active: growth inhibition [1] 97% | growth inhibition [4] 95%

CCOc1c(C)cc(C(F)(F)F)cc1CNCCCNc1cc(=O)c2ccccc2[nH]1
active: growth inhibition [4] 97%
inactive: growth inhibition [1] 1% | inhibition [2] -1% | inhibition [3] -7% | outcome [5] | outcome [6] | outcome [7] | outcome [8]

COc1ccc2cc(C(C)NC3CCN(c4cccc(NC(=O)c5ccncc5)c4)CC3)ccc2c1 (stereo not drawn)
inactive: growth inhibition [1] 6% | inhibition [2] 13% | inhibition [3] -1% | outcome [5] | outcome [6] | outcome [7] | outcome [8]
active: growth inhibition [4] 91%

COc1ccc2nccc(N3CCC(SCCNS(=O)(=O)c4ccc5c(c4)OCCO5)C3)c2n1 (stereo not drawn)
inactive: inhibition [2] 36% | inhibition [3] 5% | outcome [5] | outcome [6] | outcome [7] | outcome [8]
active: growth inhibition [1] 87% | growth inhibition [4] 94%

Cc1ccc(S(=O)(=O)c2nc(S(=O)(=O)c3ccccc3)sc2NCC2CCCO2)cc1 (stereo not drawn)
inactive: growth inhibition [1] 17% | inhibition [2] 4% | inhibition [3] 0% | outcome [5] | outcome [6] | outcome [7] | outcome [8]
active: growth inhibition [4] 88%

CC1(C)C[C@@H]2C[C@@](C)(CN2C(=O)c2cc(C(C)(C)C)nn2Cc2ccccc2)C1
active: growth inhibition [1] 77% | growth inhibition [4] 86%
inactive: inhibition [2] -3% | inhibition [3] 0% | outcome [5] | outcome [6] | outcome [7] | outcome [8]

Cc1cc(C)n2nc(C(=O)Nc3cc(C(F)(F)F)ccc3N3CCOCC3)nc2n1
active: growth inhibition [1] 91% | growth inhibition [4] 94%
inactive: inhibition [2] 2% | inhibition [3] -3% | outcome [5] | outcome [6] | outcome [7] | outcome [8]

CN1CCCN(Cc2ccc(-c3cccc(NC(=O)c4cccc(F)c4)c3)cc2)CC1
active: growth inhibition [4] 91%
inactive: growth inhibition [1] 12% | inhibition [2] 28% | inhibition [3] -3% | outcome [5] | outcome [6] | outcome [7] | outcome [8]

CCOC(=O)c1[nH]c(-c2ccc(-c3ccccc3)cc2)nc1N
active: growth inhibition [4] 98%
inactive: growth inhibition [1] 2% | inhibition [2] -1% | inhibition [3] 6% | outcome [5] | outcome [6] | outcome [7] | outcome [8]

CN1CCN(c2ccc(-c3cccc(NC(=O)c4cccc(Cl)c4)c3)nn2)CC1
active: growth inhibition [4] 94%
inactive: growth inhibition [1] 37% | inhibition [2] 5% | inhibition [3] -2% | outcome [5] | outcome [6] | outcome [7] | outcome [8]

Cc1nc(N)nc(N)c1-c1cc(Cl)c(N)c(Cl)c1
inactive: growth inhibition [1] 2% | inhibition [3] 6% | outcome [5] | outcome [6] | outcome [7] | outcome [8]
active: inhibition [2] 62% | growth inhibition [4] 94%

COc1ccc(OC)c(NC(=O)C2c3ccccc3C(=O)N(CC(C)C)C2c2cccs2)c1 (stereo not drawn)
inactive: inhibition [2] 9% | inhibition [3] -5% | outcome [5] | outcome [6] | outcome [7] | outcome [8]
active: growth inhibition [1] 66% | growth inhibition [4] 100%

CC[C@H](C)CNC(=O)c1cncc(-c2ccc(CN3CCC(N4CCCC4)CC3)cc2)c1
inactive: inhibition [2] -8% | inhibition [3] 3% | outcome [5] | outcome [6] | outcome [7] | outcome [8]
active: growth inhibition [1] 100% | growth inhibition [4] 101%

CCn1c(Sc2ccc([N+](=O)[O-])c(C#N)c2)nnc1-c1ccc(Cl)cc1
active: growth inhibition [4] 93%
inactive: growth inhibition [1] 7% | inhibition [2] 2% | inhibition [3] -2% | outcome [5] | outcome [6] | outcome [7] | outcome [8]

CCc1c(C(=O)NC2CCC(N3CCC(c4ccccc4C)CC3)CC2)[nH]c2ccc(OC)cc12 (stereo not drawn)
active: growth inhibition [1] 100% | inhibition [2] 78% | growth inhibition [4] 101%
inactive: inhibition [3] -1% | outcome [5] | outcome [6] | outcome [7] | outcome [8]

CCCC(=O)NC(c1cccs1)c1cc(Cl)c2cccnc2c1O (stereo not drawn)
inactive: inhibition [3] -4% | outcome [5] | outcome [6] | outcome [7] | outcome [8]
active: growth inhibition [1] 61% | inhibition [2] 51% | growth inhibition [4] 87%

COc1ccc2nc3cc(Cl)ccc3c(NCCCO)c2c1
inactive: inhibition [2] 32% | inhibition [3] -1% | outcome [5] | outcome [6] | outcome [7] | outcome [8]
active: growth inhibition [1] 100% | growth inhibition [4] 100%

CCOC(=O)C1=C(C)N=c2sc(=Cc3cc(Cl)ccc3O)c(=O)n2C1c1cc(OC)c(OC)cc1Br (stereo not drawn)
active: growth inhibition [1] 76% | growth inhibition [4] 97%
inactive: inhibition [2] 6% | inhibition [3] -2% | outcome [5] | outcome [6] | outcome [7] | outcome [8]

Cc1cc(C(=O)Nc2ccc3c(c2)CCN3C2CCN(Cc3cccc4cc[nH]c34)C2)no1 (stereo not drawn)
inactive: inhibition [2] -1% | inhibition [3] 1% | outcome [5] | outcome [6] | outcome [7] | outcome [8]
active: growth inhibition [1] 96% | growth inhibition [4] 97%

c1ccc(-c2ccc(CNCc3ccc(-c4cccc(-c5nc6ccccc6[nH]5)c4)cc3)s2)nc1
active: growth inhibition [1] 80% | growth inhibition [4] 98%
inactive: inhibition [2] 48% | inhibition [3] -1% | outcome [5] | outcome [6] | outcome [7] | outcome [8]

CC1(C)N=C(N)N=C(N)N1OCc1cc(Cl)c(CON2C(N)=NC(N)=NC2(C)C)cc1Cl
active: growth inhibition [1] 77% | growth inhibition [4] 94%
inactive: inhibition [2] 21% | inhibition [3] 3% | outcome [5] | outcome [6] | outcome [7] | outcome [8]

CCOC(=O)c1c(CN2CCCC2)n(-c2ccccc2)c2cc(Br)c(O)cc12
active: growth inhibition [1] 53% | growth inhibition [4] 83%
inactive: inhibition [2] -2% | inhibition [3] -2% | outcome [5] | outcome [6] | outcome [7] | outcome [8]

C=CCc1cc(C2CCN(CCCCNC(=O)c3ccc(-c4ccc(C#N)cc4)cc3)CC2)c(OCC(N)=O)c2c1CCCC2
active: growth inhibition [1] 92% | growth inhibition [4] 101%
inactive: inhibition [2] 43% | inhibition [3] -6% | outcome [5] | outcome [6] | outcome [7] | outcome [8]

CCCN1CCC(c2c[nH]c3ccc(NC(=O)Nc4cccc(Cl)c4Cl)cc23)CC1
inactive: growth inhibition [1] 17% | inhibition [2] 30% | inhibition [3] 2% | outcome [5] | outcome [6] | outcome [7] | outcome [8]
active: growth inhibition [4] 100%

FC(F)(F)c1ccc(COc2cc(Cl)ccc2Cn2ccnc2)cc1
active: growth inhibition [4] 95%
inactive: growth inhibition [1] 0% | inhibition [2] 13% | inhibition [3] -5% | outcome [5] | outcome [6] | outcome [7] | outcome [8]

COc1ccc2nccc([C@@H](O)CN3CCC(NC(=O)C(c4cc5ccccc5o4)N4CCC(Cc5ccccc5)CC4)CC3)c2c1 (stereo partly drawn)
active: growth inhibition [1] 82% | growth inhibition [4] 100%
inactive: inhibition [2] 11% | inhibition [3] 0% | outcome [5] | outcome [6] | outcome [7] | outcome [8]

OC(CNCc1ccco1)Cn1c2ccc(Br)cc2c2cc(Br)ccc21 (stereo not drawn)
active: growth inhibition [1] 72% | growth inhibition [4] 92%
inactive: inhibition [2] 10% | inhibition [3] -3% | outcome [5] | outcome [6] | outcome [7] | outcome [8]

CN1CCC(C(=O)N(Cc2ccc(-c3ccc(CNCCc4ccc(S(C)(=O)=O)cc4)cn3)cc2)C2Cc3ccccc3C2)CC1
inactive: growth inhibition [1] 49% | inhibition [2] 21% | inhibition [3] -2% | outcome [5] | outcome [6] | outcome [7] | outcome [8]
active: growth inhibition [4] 98%

Cc1ccc(O)cc1Nc1ccnc2cc(-c3ccc(CN4CCCCC4)o3)ccc12
inactive: inhibition [2] 16% | inhibition [3] 0% | outcome [5] | outcome [6] | outcome [7] | outcome [8]
active: growth inhibition [1] 99% | growth inhibition [4] 100%

CC(=O)Nc1ccc(S(=O)(=O)Nc2c(C)cc(Cc3cnc(N)nc3N)cc2C)cc1
active: growth inhibition [4] 94%
inactive: growth inhibition [1] -1% | inhibition [2] 6% | inhibition [3] 5% | outcome [5] | outcome [6] | outcome [7] | outcome [8]
